# About 83,000 compounds went through this panel and 20% of them were active in at least one assay; those are over-represented in the sample as a whole.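 Single-dose data. Exposure time 48 hours. Values below 10 considered active.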 A number with no mark means an inactive call. The source made the active and inactive calls.
# System: MDA-MB-468 breast
# Experiment: NCI-60 one-dose screen, 48 h (100 = growth as untreated, 0 = no growth, -100 = all killed)
# Details: 10 µM unless noted
row,SMILES,growth
1,S=C1SCN(Cc2cccs2)CN1Cc1cccs1,40.4%
2,CS(=O)(=O)C1=CN(CCO)C(=O)N2CCCN=C12,93.3%
3,CN1CCN(Cc2ccc(NC(=O)c3cncc(C#Cc4c(N)ncc5ccc(C#N)cc45)c3)cc2C(F)(F)F)CC1,96.1%
4,Fc1ccc(-c2cc3nc(C(Cl)Cl)nc(-c4ccc(F)cc4)n3n2)cc1,-63.6% (active)
5,N#Cc1c(Oc2ccc([N+](=O)[O-])cc2)nc2sc3cc(Cl)ccc3n2c1=N,-39.8% (active)
6,O=NC1CC=CCC1c1ccccc1 (stereo not given),104%
7,COc1cc(N2C(=O)[C@H](Cl)C2c2ccc(SC)cc2)cc(OC)c1OC (stereo not given in full),-9.26% (active)
8,c1ccc(C(c2nc3ncncc3[nH]2)N2CSc3nc4ccccc4n3C2)cc1 (stereo not given),94.8%
9,CCOC(=O)N/N=C/c1ccc(OC)c(OC)c1,97.6%
10,CC1(C)CC(=O)C2=C(C1)N(c1ccc(OC(F)(F)F)cc1)C(N)=C(C#N)C2c1ccc(Br)cc1F (stereo not given),55.7%
11,FC(F)(F)Sc1ccc(/C=C/c2cc(/C=C/c3ccc(SC(F)(F)F)cc3)n(-c3ccccc3)n2)cc1,95.8%
12,CCOc1ccc(-c2nc3ccc(-c4nc5ccc(N6CCN(C)CC6)cc5[nH]4)cc3[nH]2)cc1,-85.2% (active)
13,O=C(CN1C=NC2C(N3CCOCC3)=NC=NC21)c1ccc(Br)cc1 (stereo not given),99%
14,O=C1N/C(=N/N=C(c2ccccc2)c2ccccc2)S/C1=C\c1ccc(Br)cc1,103%
15,O=C(N=Nc1c(O)[nH]c2ccccc12)c1oc2ccccc2c1CN1CCN(c2ccccc2)CC1,-46% (active)
